Source: PubChem BioAssay (EPA / NIEHS)
Where “and” joins values, the source holds several entries; their conditions need not be identical. Equal entries are not always repeated. The source holds several records for some structures; these can differ, active in one and inactive in another. Calls of active or inactive are those of the source. The calls were made as follows: active = hit-call score of the fitted dose curve at least 0.9, where 1 is the maximum; inactive = score below 0.9.

How the values were obtained:
[1] = ATG_CRE_CIS: Attagene CIS-FACTORIAL HepG2 Assay for human cAMP Responsive Element (CRE) binding protein 3 (AID 2282926); settings: HepG2 CRE cis-reporter, Attagene multiplexed mRNA; actives raise or lower the signal
Procedure, shortened: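 Endogenous CRE-binding activity in HepG2 is reported through a cis-regulated transfected reporter. Following a day of exposure, mRNA levels are determined by reverse transcription PCR and fluorescent fragment analysis; fits run in both directions versus DMSO.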

[2] = target: CCAAT/enhancer-binding protein beta (Homo sapiens) (UniProt P17676); experiment: ATG_C_EBP_CIS: Attagene CIS-FACTORIAL HepG2 Assay for human CCAAT/Enhancer Binding Protein (C/EBP) beta (AID 2282927); settings: HepG2 Attagene cis-factorial transcription factor reporter; actives raise or lower the signal
Procedure, shortened: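 Transiently transfected HepG2 (MRTU library, endogenous TF-driven promoters); 24 h dosing; total RNA → oligo(dT) RT → PCR → 6-FAM primer extension → HpaI digest → CE; fit bidirectionally vs DMSO.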

[3] = ATG_CMV_CIS: Attagene CIS-FACTORIAL HepG2 Assay for human CMV (Internal Marker) (AID 2282928); settings: HepG2 CMV promoter reporter, transcription factor profiling; actives raise or lower the signal;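 also: endpoint acts as a background internal control marker rather than a target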
Procedure, shortened: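 After transient transfection of HepG2 with reporter transcription units driven by cis-regulatory promoters, cells receive test chemical for 24 h. Labeled reporter amplicons, digested with HpaI, are sized and quantified by capillary electrophoresis against DMSO.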

[4] = ATG_DR4_LXR_CIS: Attagene CIS-FACTORIAL HepG2 Assay for human Liver X Receptor (LXR), DR4 submotif (AID 2282929); settings: HepG2 Attagene DR4 cis-reporter, mRNA transcription; actives raise or lower the signal
Procedure, shortened: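 Readout: reporter transcript fluorescence after RT-PCR and capillary electrophoresis, fitted bidirectionally against DMSO controls. Human HepG2 liver cells carried transiently transfected multiplexed reporter constructs; endogenous transcription factor activity measured 24 h post-dosing.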

[5] = target: Aryl hydrocarbon receptor (Homo sapiens) (UniProt P35869); experiment: ATG_Ahr_CIS: Attagene CIS-FACTORIAL HepG2 Assay for human Aryl Hydrocarbon Receptor (Ahr) (AID 2282930); settings: HepG2 AhR cis-factorial reporter transcription; actives raise or lower the signal
Procedure, shortened: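 Read-out: reporter mRNA quantified by RT-PCR with fluorescent primer extension and capillary electrophoresis. Human HepG2 liver cells carried transfected cis-promoter reporter units and were exposed to chemical for 24 h; gain or loss fitted relative to DMSO.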

[6] = ATG_AP_1_CIS: Attagene CIS-FACTORIAL HepG2 Assay for human Activator Protein 1 (AP-1) (AID 2282931); settings: HepG2 Attagene cis-factorial AP-1 reporter mRNA; actives raise or lower the signal
Procedure, shortened: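 Reporter transcripts were measured 24 h after dosing by RT-PCR and capillary electrophoresis of fluorescent fragments. Cells: HepG2 carrying transfected cis-regulated reporter constructs reading endogenous factor activity. Gain or loss fitted against DMSO.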

[7] = ATG_AP_2_CIS: Attagene CIS-FACTORIAL HepG2 Assay for human Activator Protein 2 (AP-2) (AID 2282932); settings: HepG2 AP-2 cis-reporter, Attagene transcription factor profiling; actives raise or lower the signal
Procedure, shortened: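 HepG2 cells transiently transfected with cis-element reporter units and exposed for 24 h. Reporter mRNA measured by RT-PCR, FAM labelling, HpaI digestion and capillary electrophoresis. Changes in either direction fitted relative to DMSO.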

[8] = ATG_BRE_CIS: Attagene CIS-FACTORIAL HepG2 Assay for human Bone Morphogenetic Protein (BMP) Response Element (BRE) (AID 2282933); settings: HepG2 BMP response element reporter, Attagene transcription factor profiling; actives raise or lower the signal
Procedure, shortened: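 Fluorescence-labelled reporter cDNA fragments, separated by capillary electrophoresis, gave the signal for this component of a 52-readout multiplex. HepG2 cells were transfected, exposed to chemicals for 24 h, and compared with DMSO using bidirectional fitting.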

[9] = target: Transcription factor E2F1 (Homo sapiens) (UniProt Q01094); experiment: ATG_E2F_CIS: Attagene CIS-FACTORIAL HepG2 Assay for human E2F Transcription Factor 1 (AID 2282935); settings: HepG2 Attagene cis-reporter, E2F reporter RNA transcripts; actives raise or lower the signal
Procedure, shortened: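 Endogenous E2F1 activity read through cis-promoter reporter units transfected into HepG2. After 24 h compound treatment, reporter mRNA measured by RT-PCR, HpaI digestion and capillary electrophoresis. Bidirectional fit versus DMSO.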

[10] = ATG_E_Box_CIS: Attagene CIS-FACTORIAL HepG2 Assay for human Enhancer Box (E-box) (AID 2282936); settings: HepG2 E-box cis-reporter transcription, actives raise or lower the signal
Procedure, shortened: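 HepG2 cells transiently transfected with multiplexed cis-element reporter units, dosed 24 h; reporter mRNA quantified by RT-PCR, 6-FAM labelling, HpaI digestion and capillary electrophoresis. E-box (USF1) signal fitted bidirectionally vs DMSO.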

[11] = ATG_M_61_CIS: Attagene CIS-FACTORIAL HepG2 Assay for M61 Transcription Factor (Internal Marker) (AID 2282937); settings: HepG2 Attagene CIS-FACTORIAL M61 internal marker reporter; actives raise or lower the signal
Procedure, shortened: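 Readout: fluorescent reporter mRNA fragments resolved by capillary electrophoresis after RT-PCR. Transiently transfected human HepG2 cells carried MRTU constructs reporting endogenous TF activity; 24 h chemical exposure; gain or loss of signal fitted relative to DMSO.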

[12] = ATG_EGR_CIS: Attagene CIS-FACTORIAL HepG2 Assay for human Early Growth Response 1 (EGR1) (AID 2282938); settings: HepG2 Attagene CIS-FACTORIAL EGR reporter mRNA; actives raise or lower the signal
Procedure, shortened: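 Read-out: fluorescent reporter-mRNA fragments resolved by capillary electrophoresis after RT-PCR, 24 h post-dose in transiently transfected HepG2. Endogenous transcription-factor activity reported via cis-element-regulated reporter units; gain or loss fitted relative to DMSO.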

[13] = ATG_M_19_CIS: Attagene CIS-FACTORIAL HepG2 Assay for M19 Transcription Factor (Internal Marker) (AID 2282939); settings: HepG2 Attagene CIS-FACTORIAL M19 internal marker reporter; actives raise or lower the signal
Procedure, shortened: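 HepG2, MRTU transient transfection, 24 h dosing. Total RNA → RT-PCR → 6-FAM primer extension → HpaI digest → CE fluorescence. Bidirectional curve fit, DMSO negative control.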

[14] = ATG_ERE_CIS: Attagene CIS-FACTORIAL HepG2 Assay for Estrogen Response Element (ERE) (AID 2282940); settings: HepG2 ERE cis-reporter, Attagene RNA transcript; actives raise or lower the signal
Procedure, shortened: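 After a 24 h chemical treatment, RNA from reporter-transfected HepG2 cells is reverse-transcribed, PCR-amplified and fluorescently labelled. Fragments separated by capillary electrophoresis give reporter signal; DMSO serves as negative control.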

[15] = ATG_Ets_CIS: Attagene CIS-FACTORIAL HepG2 Assay for human Erythroblast Transformation Specific (ETS) (AID 2282941); settings: HepG2 ETS cis-reporter transcription, actives raise or lower the signal
Procedure, shortened: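 Human HepG2 hepatoma cells were transiently transfected with promoter-driven reporter constructs and treated for 24 hours. Reporter transcripts were quantified by RT-PCR with fluorescent primer extension; bidirectional curve fitting used DMSO as reference.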

[16] = target: Hepatocyte nuclear factor 3-beta (Homo sapiens) (UniProt Q9Y261); experiment: ATG_FoxA2_CIS: Attagene CIS-FACTORIAL HepG2 Assay for human Forkhead box A2 (FOXA2) (AID 2282942); settings: HepG2 cis-reporter transcription factor activity, 24 h; actives raise or lower the signal
Procedure, shortened: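 Readout: fluorescent reporter transcripts resolved by capillary electrophoresis after RT-PCR. Transiently transfected HepG2, 24 h compound exposure, endogenous TF activity at cis promoter elements. Gain or loss of signal fitted relative to DMSO.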

[17] = ATG_FoxO_CIS: Attagene CIS-FACTORIAL HepG2 Assay for human Forkhead box O (FoxO) (AID 2282943); settings: HepG2 Attagene cis-reporter, FoxO element, mRNA; actives raise or lower the signal
Procedure, shortened: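 Read-out: fluorescence of 6-FAM-labelled reporter cDNA fragments resolved by capillary electrophoresis. Transiently transfected HepG2 cells were dosed for 24 h; activity fitted in both directions relative to DMSO controls.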

[18] = ATG_GATA_CIS: Attagene CIS-FACTORIAL HepG2 Assay for human GATA Binding Protein (AID 2282944); settings: HepG2 GATA cis-element reporter, Attagene multiplex mRNA; actives raise or lower the signal
Procedure, shortened: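 Cells: HepG2, transiently transfected with cis-regulated reporter transcription units. Exposure: 24 h. Detection: RT-PCR plus capillary electrophoresis of FAM-labeled fragments. Analysis: bidirectional, DMSO as baseline.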

[19] = target: Retinoic acid receptor alpha (Homo sapiens) (UniProt P10276); experiment: ATG_DR5_RAR_CIS: Attagene CIS-FACTORIAL HepG2 Assay for human Retinoic Acid Receptor Alpha (RARE), DR5 submotif (AID 2282934); settings: HepG2 Attagene cis-factorial RARE DR5 reporter, mRNA; actives raise or lower the signal;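 as to AC50: reporter responds to endogenous RAR alpha beta and gamma in HepG2 not RARA alone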
Procedure, shortened: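 Read-out: DR5-driven reporter transcript measured by RT-PCR, 6-FAM primer extension, HpaI digest and capillary electrophoresis. Human HepG2 liver cells carry transiently transfected cis-element reporter constructs; dosing lasts 24 h. Gain or loss of signal fitted against DMSO baseline.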

[20] = APR_HepG2_NuclearSize_72hr: Apredica 72-hour HepG2 Assay for Nuclear Size (AID 2282925); settings: high-content imaging, actives raise or lower the signal
Procedure, shortened: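 HepG2 cells dosed 72 h at 0.39–200 uM (10 concentrations, duplicate) in 0.5% v/v DMSO final. Fixed, Hoechst 33342-stained nuclei imaged; nuclear diameter measured by automated image analysis. Bidirectional fit versus DMSO.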

Chain of CCAAT/enhancer-binding protein beta (Homo sapiens) (P17676 whole entry, looked up): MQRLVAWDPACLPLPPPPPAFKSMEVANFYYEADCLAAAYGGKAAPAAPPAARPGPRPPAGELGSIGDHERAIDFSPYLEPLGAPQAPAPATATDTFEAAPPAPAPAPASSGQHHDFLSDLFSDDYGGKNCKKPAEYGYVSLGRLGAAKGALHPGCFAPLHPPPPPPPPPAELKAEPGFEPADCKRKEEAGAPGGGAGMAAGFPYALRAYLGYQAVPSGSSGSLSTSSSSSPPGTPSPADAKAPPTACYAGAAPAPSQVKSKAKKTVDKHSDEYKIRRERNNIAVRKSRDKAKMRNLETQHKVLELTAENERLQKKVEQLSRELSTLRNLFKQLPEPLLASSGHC
Chain of Hepatocyte nuclear factor 3-beta (Homo sapiens) (Q9Y261 whole entry, looked up): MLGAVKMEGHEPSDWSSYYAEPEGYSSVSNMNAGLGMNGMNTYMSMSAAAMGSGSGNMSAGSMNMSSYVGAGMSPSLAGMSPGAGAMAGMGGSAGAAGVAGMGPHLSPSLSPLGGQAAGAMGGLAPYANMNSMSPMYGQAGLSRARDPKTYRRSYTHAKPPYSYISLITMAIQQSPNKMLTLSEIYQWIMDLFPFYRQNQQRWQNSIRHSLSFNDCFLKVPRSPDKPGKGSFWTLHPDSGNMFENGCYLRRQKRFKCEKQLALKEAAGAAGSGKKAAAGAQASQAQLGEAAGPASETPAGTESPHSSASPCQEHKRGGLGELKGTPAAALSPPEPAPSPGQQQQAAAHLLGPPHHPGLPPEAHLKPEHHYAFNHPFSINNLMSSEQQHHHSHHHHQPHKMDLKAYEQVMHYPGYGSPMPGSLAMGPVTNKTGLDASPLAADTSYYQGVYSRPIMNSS
Chain of Aryl hydrocarbon receptor (Homo sapiens) (P35869 whole entry, looked up): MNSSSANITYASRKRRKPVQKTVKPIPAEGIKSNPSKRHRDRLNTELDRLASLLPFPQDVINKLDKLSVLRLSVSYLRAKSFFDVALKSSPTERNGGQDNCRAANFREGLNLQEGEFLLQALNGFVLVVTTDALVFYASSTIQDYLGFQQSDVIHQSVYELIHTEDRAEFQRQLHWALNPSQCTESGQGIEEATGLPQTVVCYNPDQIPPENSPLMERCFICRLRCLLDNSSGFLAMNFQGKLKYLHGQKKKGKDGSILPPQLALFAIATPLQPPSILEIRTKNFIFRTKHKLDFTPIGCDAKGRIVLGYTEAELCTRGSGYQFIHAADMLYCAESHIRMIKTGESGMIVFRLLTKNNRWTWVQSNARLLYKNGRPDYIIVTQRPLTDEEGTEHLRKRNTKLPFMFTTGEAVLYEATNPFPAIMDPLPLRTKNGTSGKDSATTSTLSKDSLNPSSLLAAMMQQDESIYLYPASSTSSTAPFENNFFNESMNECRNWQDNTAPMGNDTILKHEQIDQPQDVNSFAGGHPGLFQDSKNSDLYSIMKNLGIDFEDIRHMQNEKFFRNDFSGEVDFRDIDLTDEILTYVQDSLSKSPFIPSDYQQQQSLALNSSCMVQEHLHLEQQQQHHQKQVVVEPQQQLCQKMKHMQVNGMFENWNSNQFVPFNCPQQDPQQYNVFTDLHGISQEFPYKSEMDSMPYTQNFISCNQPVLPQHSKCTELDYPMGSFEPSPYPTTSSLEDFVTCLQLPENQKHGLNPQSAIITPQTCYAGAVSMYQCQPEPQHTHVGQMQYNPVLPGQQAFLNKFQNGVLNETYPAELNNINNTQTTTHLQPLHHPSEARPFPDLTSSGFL
Chain of Transcription factor E2F1 (Homo sapiens) (Q01094 whole entry, looked up): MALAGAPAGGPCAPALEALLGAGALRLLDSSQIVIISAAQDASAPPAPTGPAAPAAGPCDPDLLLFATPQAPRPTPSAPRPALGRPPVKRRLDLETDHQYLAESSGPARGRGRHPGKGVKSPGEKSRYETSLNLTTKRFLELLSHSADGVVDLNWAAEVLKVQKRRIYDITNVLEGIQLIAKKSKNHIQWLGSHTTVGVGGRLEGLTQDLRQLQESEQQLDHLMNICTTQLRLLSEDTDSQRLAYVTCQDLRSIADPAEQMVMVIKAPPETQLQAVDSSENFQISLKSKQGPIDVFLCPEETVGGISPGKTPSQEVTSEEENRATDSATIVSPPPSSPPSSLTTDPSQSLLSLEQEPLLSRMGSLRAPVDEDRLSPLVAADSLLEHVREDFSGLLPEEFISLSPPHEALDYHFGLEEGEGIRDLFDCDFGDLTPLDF
Chain of Retinoic acid receptor alpha (Homo sapiens) (P10276 whole entry, looked up): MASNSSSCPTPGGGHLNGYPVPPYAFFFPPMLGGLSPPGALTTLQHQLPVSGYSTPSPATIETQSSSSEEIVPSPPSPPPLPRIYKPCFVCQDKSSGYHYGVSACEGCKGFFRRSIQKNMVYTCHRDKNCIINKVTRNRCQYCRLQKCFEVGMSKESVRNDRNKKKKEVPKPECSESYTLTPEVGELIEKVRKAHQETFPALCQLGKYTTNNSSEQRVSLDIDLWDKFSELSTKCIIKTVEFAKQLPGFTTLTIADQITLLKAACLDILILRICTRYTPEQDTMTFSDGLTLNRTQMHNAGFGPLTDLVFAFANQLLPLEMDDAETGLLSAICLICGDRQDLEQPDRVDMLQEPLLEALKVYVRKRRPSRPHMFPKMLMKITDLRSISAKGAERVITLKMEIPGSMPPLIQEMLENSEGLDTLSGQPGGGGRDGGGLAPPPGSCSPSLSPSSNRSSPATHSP

## O=C(O)c1nc(Cl)ccc1Cl
[1]
  outcome: inactive
[2]
  outcome: inactive
[3]
  outcome: inactive
[4]
  outcome: inactive
[5]
  AC50: 50 µM (active)
  outcome: inactive
[6]
  outcome: inactive
[7]
  outcome: inactive
[8]
  outcome: inactive
[9]
  outcome: inactive
[10]
  outcome: inactive
[11]
  outcome: inactive
[12]
  outcome: inactive
[13]
  outcome: inactive
[14]
  outcome: inactive
[15]
  outcome: inactive
[16]
  outcome: inactive
[17]
  outcome: inactive
[18]
  outcome: inactive

## CNC(=O)ON=CC(C)(C)SC
[1]
  outcome: inactive
[2]
  outcome: inactive
[3]
  outcome: inactive
[4]
  outcome: inactive
[5]
  outcome: inactive
[6]
  outcome: inactive
[7]
  outcome: inactive
[8]
  outcome: inactive
[19]
  outcome: inactive
[9]
  AC50: 149 µM (active)
  outcome: inactive
[10]
  outcome: inactive
[11]
  outcome: inactive
[12]
  outcome: inactive
[13]
  outcome: inactive
[14]
  outcome: inactive
[15]
  outcome: inactive
[16]
  outcome: inactive
[17]
  outcome: inactive
[18]
  outcome: inactive

## CO/C=C(/C(=O)OC)c1ccccc1Oc1cc(Oc2ccccc2C#N)ncn1
[1]
  AC50: 21 µM (active)
  outcome: inactive
[2]
  AC50: 7.46 µM (active)
  outcome: inactive
[3]
  outcome: inactive
[4]
  AC50: 41.8 µM (active) and 26.2 µM (active) and 52.9 µM (active)
  outcome: inactive
[5]
  AC50: 106 µM (active) and 122 µM (active)
  outcome: inactive
[6]
  AC50: 9.92 µM (active)
  outcome: inactive
[7]
  outcome: inactive
[8]
  outcome: inactive
[19]
  outcome: inactive
[9]
  outcome: inactive
[10]
  outcome: inactive
[11]
  outcome: inactive
[12]
  AC50: 11.7 µM (active) and 13.8 µM (active)
  outcome: inactive
[13]
  outcome: inactive
[14]
  outcome: inactive
[15]
  outcome: inactive
[16]
  outcome: inactive
[17]
  outcome: inactive
[18]
  outcome: inactive

## O=C(Nc1ccccc1)Nc1ccnc(Cl)c1
[20]
  outcome: inactive
[1]
  AC50: 22.5 µM (active)
[2]
  AC50: 50 µM (active)
[3]
  AC50: 26.5 µM (active)
[4]
  outcome: inactive
[5]
  outcome: inactive
[6]
  AC50: 16.3 µM (active)
[7]
  outcome: inactive
[8]
  AC50: 27.8 µM (active)
[19]
  AC50: 88.1 µM (active)
[9]
  outcome: inactive
[10]
  outcome: inactive
[11]
  outcome: inactive
[12]
  AC50: 50 µM (active)
[13]
  outcome: inactive
[14]
  outcome: inactive
[15]
  outcome: inactive
[16]
  outcome: inactive
[17]
  AC50: 13 µM (active)
[18]
  outcome: inactive

## COc1ccc(C(c2ccc(OC)cc2)C(Cl)(Cl)Cl)cc1
[20]
  outcome: inactive
[1]
  outcome: inactive
[2]
  outcome: inactive
[3]
  outcome: inactive
[4]
  outcome: inactive
[5]
  AC50: 15.2 µM (active)
  outcome: inactive
[6]
  AC50: 39.8 µM (active) and 59.5 µM (active) and 34.4 µM (active)
  outcome: inactive
[7]
  outcome: inactive
[8]
  AC50: 29.7 µM (active) and 15.5 µM (active)
  outcome: inactive
[19]
  AC50: 19.7 µM (active)
  outcome: inactive
[9]
  outcome: inactive
[10]
  AC50: 27 µM (active) and 5.64 µM (active)
  outcome: inactive
[11]
  outcome: inactive
[12]
  outcome: inactive
[13]
  outcome: inactive
[14]
  AC50: 5.09 µM (active) [middle of 4 runs]
  outcome: inactive
[15]
  outcome: inactive
[16]
  outcome: inactive
[17]
  outcome: inactive
[18]
  outcome: inactive

## COC(=O)c1ccccc1C(=O)OC
[1]
  outcome: inactive
[2]
  outcome: inactive
[3]
  outcome: inactive
[4]
  outcome: inactive
[5]
  outcome: inactive
[6]
  outcome: inactive
[7]
  outcome: inactive
[8]
  outcome: inactive
[19]
  outcome: inactive
[9]
  outcome: inactive
[10]
  outcome: inactive
[11]
  outcome: inactive
[12]
  outcome: inactive
[13]
  outcome: inactive
[14]
  outcome: inactive
[15]
  outcome: inactive
[16]
  outcome: inactive
[17]
  outcome: inactive
[18]
  outcome: inactive
